This is an account of results in PubChem BioAssay (NCATS).

Results filed as inconclusive are left out. Entries that show only a call come without a potency. The source made the active and inactive calls. Calls come from the whole dose curve; as a rule, active = well fitted inhibition curve with a large enough effect; inconclusive = small, poorly fitted or top-dose-only effect, or effect the other way; inactive = flat fitted curve, though single readings scatter.
Potency is the fitted concentration of half-maximal effect.

The nature of the assay: Quantitative high throughput screen for delayed death inhibitors of the malarial parasite plastid, 48 hour incubation (AID 488752). Note: nearly all actives have a fitted effect of over 65% in size. As to conditions: Plasmodium falciparum growth; series mostly up to 28.7 µM. From the text:
NIH Molecular Libraries Probe Production Network [MLPCN]
NIH Chemical Genomics Center [NCGC]
Assay Provider: David Fidock and Eric Ekland, Columbia University
The goal of this screen is to discover new antimalarial compounds that act by inhibiting the development of the apicoplast in the malarial parasite Plasmodium falciparum. The biochemical processes that make this organelle essential for erythrocytic stage parasites are not well understood. However, antibiotics, such as azithromycin and tetracycline, which target the apicoplast translational machinery, have a potent antimalarial effect.
We have developed a cell-based assay that measures parasite growth based on the expression of an integrated copy of a firefly luciferase reporter. To detect small molecules that cause this 'delayed death' phenotype, erythrocytes infected with the luciferase-expressing parasites were incubated with compounds for either one or two generations, corresponding to 48 and 96 hours, respectively. Compounds that inhibit parasite growth in the second generation, but not the first, should be enriched in antimalarials that target the apicoplast. Growth inhibition is detected by a decrease in luciferase activity
Four microliters of culture medium (RPMI 1640 with 0.5% w/v Albumax (GIBCO), 24 mM sodium bicarbonate and 10 ug/mL gentamycin) were dispensed by a Multi-drop Combi into white solid 1536-well plates (Grenier) and 23 nL compound was added by a pin tool. Four microliters of infected erythrocytes (2% hematocrit, 0.1% parasitemia final concentration) in culture medium were dispensed and the plates incubated for 48 hours at 37 C in 5% CO2. Two microliters of luciferase detection reagent was added and luminescence was detected by a ViewLux (PerkinElmer) reader
On to `CC(N=C(NC#N)Nc1ccncc1)C(C)(C)C` (stereo not given), for which the Potency entry was “inactive”.

Regarding `CC(=O)OC(C)C[N+](C)(C)C` (stereo not given), the Potency result is “inactive”.

On to `O=C(O)CCCCCCCC(=O)O`, for which the Potency result was “inactive”.

For the molecule `Cc1ccc(S(=O)(=O)NC(=O)NN2CCCCCC2)cc1`, the Potency result was “inactive”.

In the case of `Cc1ccc(=O)n(-c2ccccc2)c1`, the Potency entry was “inactive”.

Take `c1cnc(N2CCN(Cc3ccc4c(c3)OCO4)CC2)nc1`: the Potency result was “inactive”.

Consider `CN(C)CCN(Cc1cccs1)c1ccccn1`, for which the Potency result was “inactive”.

With `C[C@H](CS)C(=O)N1CCC[C@H]1C(=O)O`, the Potency result is “inactive”.

On to `NC(=O)N1c2ccccc2C=Cc2ccccc21`, for which the Potency entry was “inactive”.

Consider `N[C@@H](COP(=O)(O)O)C(=O)O`, for which the Potency entry was “inactive”.

Turning to `CCNC(=O)N1CCN(CCCC(c2ccc(F)cc2)c2ccc(F)cc2)CC1`, the Potency was 2.94 µM (active).

For the molecule `O=c1[nH]c(=O)n([C@H]2C[C@H](O)[C@@H](CO)O2)cc1Br`, the Potency result was “inactive”.

In the case of `NC/C=C/C(=O)O`, the Potency entry is “inactive”.

As to `COC(=O)C1=C(C)NC(C)=C(C(=O)OCCN(C)Cc2ccccc2)C1c1cccc([N+](=O)[O-])c1` (stereo not given), the Potency was 2.94 µM (active).

Turning to `C[C@]12C=CC(=O)C=C1CC[C@H]1[C@@H]3C[C@@H](O)[C@](O)(C(=O)CO)[C@@]3(C)C[C@H](O)[C@@]12F`, the Potency result is “inactive”.

For `CCCN(CCC)CCc1cccc2c1CC(=O)N2`, the Potency entry is “inactive”.

Turning to `CN(C)C(=O)Oc1ccc[n+](C)c1`, the Potency entry was “inactive”.

On to `Cc1nc2sccn2c(=O)c1CCN1CCC(=C(c2ccc(F)cc2)c2ccc(F)cc2)CC1`, for which the Potency entry was “inactive”.

Take `CCCN(CCC)C(=O)C(CCC(=O)O)NC(=O)c1ccccc1` (stereo not given): the Potency result was “inactive”.

`CC(=O)[C@]1(O)Cc2c(O)c3c(c(O)c2[C@@H](O[C@H]2C[C@H](N)[C@H](O)[C@H](C)O2)C1)C(=O)c1ccccc1C3=O`: the Potency was 3.7 µM (active).

Regarding `CN(C)CC[C@@H](c1ccc(Br)cc1)c1ccccn1`, the Potency entry was “inactive”.

`CC(C)(C)NCC(O)c1cc(O)cc(O)c1` (stereo not given): the Potency result is “inactive”.

`NCCCNCCSP(=O)(O)O`: the Potency result was “inactive”.

For the molecule `CCN(Cc1ccncc1)C(=O)C(CO)c1ccccc1` (stereo not given), the Potency result is “inactive”.

For `NC(N)=N/N=C/c1c(Cl)cccc1Cl`, the Potency entry was “inactive”.

On to `C(=C\c1ccccc1)/CN1CCN(C(c2ccccc2)c2ccccc2)CC1`, for which the Potency result is “inactive”.

For the molecule `C[C@]12CCC(=O)C=C1CC[C@@H]1[C@@H]2CC[C@@]2(C)[C@H]1CC[C@]2(O)C(=O)CO`, the Potency entry is “inactive”.

`COc1ccc([C@@H]2Sc3ccccc3N(CCN(C)C)C(=O)[C@@H]2OC(C)=O)cc1`: the Potency entry was “inactive”.

For the molecule `CCOC(=O)C1=C(C)NC(C)=C(C(=O)OC)C1c1cccc(Cl)c1Cl` (stereo not given), the Potency is 11.7 µM (active).

Regarding `CC(=O)Oc1cc(C(C)C)c(OCCN(C)C)cc1C`, the Potency result is “inactive”.

Take `CC(C)NCC(O)c1cc(O)cc(O)c1` (stereo not given): the Potency result was “inactive”.

In the case of `CCN(CC)CCNC(=O)c1cc(S(C)(=O)=O)ccc1OC`, the Potency result was “inactive”.

Consider `COc1ccc(CCN(C)CCCC(C#N)(c2cc(OC)c(OC)c(OC)c2)C(C)C)cc1OC` (stereo not given), for which the Potency is 8.28 µM (active).

On to `O=C(O)CN(CCOCCOCCN(CC(=O)O)CC(=O)O)CC(=O)O`, for which the Potency entry is “inactive”.

Take `C[N+](C)(C)CCOC(N)=O`: the Potency entry was “inactive”.

For the molecule `COCC(=O)O[C@]1(CCN(C)CCCc2nc3ccccc3[nH]2)CCc2cc(F)ccc2[C@@H]1C(C)C`, the Potency was 5.86 µM (active).

On to `CN(C)C/C=C(/c1ccc(Br)cc1)c1cccnc1`, for which the Potency was 13.1 µM (active).

Take `O=C1CC2(CCCC2)CC(=O)N1CCCCN1CCN(c2ncccn2)CC1`: the Potency entry is “inactive”.

With `CC(C)COCC(CN(Cc1ccccc1)c1ccccc1)N1CCCC1` (stereo not given), the Potency entry is “inactive”.

Consider `CCN1CCc2nc(N)oc2CC1`, for which the Potency result is “inactive”.
